# Measurements reported in PubChem BioAssay (NCI).
# This is part of a sample that, as a whole, favours compounds with a hit. Of some 79,000 tested, about 15% had one in any assay. Unmarked numbers belong to inactive results. Calls of active or inactive are those of the source. Cut-off read from the data, not from the text of the source: active = growth inhibition above about 70%; inactive = the rest.
# Legend:
# [1] = NCI Yeast Anticancer Drug Screen. Data for the mec2-1 strain (AID 157); details: S. cerevisiae mec2-1 strain, active compounds read high
# Method in brief: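 Yeast mec2-1 mutant treated with compound. Readout: growth inhibition vs vehicle controls.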
# [2] = NCI Yeast Anticancer Drug Screen. Data for the rad14 strain (AID 159);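 note: 0% = growth of vehicle-treated control cultures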; details: S. cerevisiae rad14 strain growth inhibition, active compounds read high
# Method in brief: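 A mutant yeast strain defective in DNA damage repair is treated with compound; inhibition of its growth is scored against untreated, vehicle-exposed cultures.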
# [3] = NCI Yeast Anticancer Drug Screen. Data for the sgs1 mgt1 strain (AID 161);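 note: 0% = growth of cultures given vehicle only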; details: S. cerevisiae sgs1 mgt1 strain, active compounds read high
# Method in brief: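 Mutant yeast exposed to compound; growth scored against vehicle-only wells.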
# [4] = NCI Yeast Anticancer Drug Screen. Data for the CLN2oe strain (AID 163);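 note: 0% = growth of vehicle-only control cultures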; details: S. cerevisiae CLN2oe strain, active compounds read high
# Method in brief: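 Read-out: yeast growth inhibition, expressed relative to vehicle-only controls. The strain bears an engineered cell-cycle alteration.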
# [5] = NCI Yeast Anticancer Drug Screen. Data for the cln2 rad14 strain (AID 165);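 note: 0% = growth equal to vehicle treated cultures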; details: S. cerevisiae cln2 rad14 strain, active compounds read high
# Method in brief: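 cln2 rad14 yeast strain; compound exposure; growth inhibition read vs vehicle controls.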
# [6] = NCI Yeast Anticancer Drug Screen. Data for the bub3 strain (AID 167); details: S. cerevisiae bub3 mutant strain, active compounds read high
# Method in brief: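 Steps: expose the mutant yeast strain to compound; grow alongside vehicle-treated cultures; measure growth; express inhibition against the vehicle cultures.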
# [7] = NCI Yeast Anticancer Drug Screen. Data for the wt2 strain (AID 169);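 note: 0% = growth of vehicle-treated yeast cultures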; details: S. cerevisiae wt2 strain growth inhibition, active compounds read high
# Method in brief: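 Read-out: growth inhibition versus vehicle-treated control cultures after compound exposure of the yeast strain.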
# [8] = NCI Yeast Anticancer Drug Screen. Data for the mlh1 strain (AID 171);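 note: 0% = growth of vehicle-treated control cultures of the same strain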; details: S. cerevisiae mlh1 strain growth inhibition, active compounds read high
# Method in brief: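 Read-out: growth inhibition versus vehicle controls. Strain: engineered yeast with a defined DNA repair or cell cycle defect, compound-treated.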
# [9] = NCI Yeast Anticancer Drug Screen. Data for the sgs1 strain (AID 173);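 note: 0% = growth of vehicle-only control cultures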; details: S. cerevisiae sgs1 mutant, active compounds read high
# Method in brief: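 Read-out: yeast growth inhibition relative to vehicle controls, following compound exposure of a strain with a defined DNA repair/cell cycle alteration.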
# [10] = NCI Yeast Anticancer Drug Screen. Data for the mlh1 rad18 strain (AID 175); details: S. cerevisiae mlh1 rad18 strain growth inhibition, active compounds read high
# Method in brief: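 Yeast w/ defined DNA-repair lesions; compound exposure; growth vs vehicle controls → % inhibition.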
# [11] = NCI Yeast Anticancer Drug Screen. Data for the rad18 strain (AID 177); details: S. cerevisiae rad18 mutant growth inhibition, active compounds read high
# Method in brief: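 Readout: growth inhibition vs vehicle controls. Cells: genetically altered yeast strain, DNA repair defect.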
# [12] = NCI Yeast Anticancer Drug Screen. Data for the wt1 strain (AID 149);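 note: 0% = growth of vehicle-treated wt1 cultures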; details: S. cerevisiae wt1 strain (SPY 50644) growth inhibition, active compounds read high
# Method in brief: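 Compounds are added to wt1 yeast cultures. Growth is then measured. Inhibition is expressed relative to vehicle-treated controls.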
# [13] = NCI Yeast Anticancer Drug Screen. Data for the rad50EPP+ strain (AID 151);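 note: 0% = growth of vehicle-treated control cultures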; details: S. cerevisiae rad50 mutant strain, active compounds read high
# Method in brief: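 Growth inhibition read against vehicle controls in rad50EPP+ yeast, a strain altered in DNA damage repair, after compound exposure.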
# [14] = NCI Yeast Anticancer Drug Screen. Data for the mgt1 strain (AID 153); details: S. cerevisiae mgt1 mutant growth inhibition, active compounds read high
# Method in brief: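 mgt1 yeast grown with test compound; read-out is growth inhibition versus vehicle-treated cultures.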
# [15] = NCI Yeast Anticancer Drug Screen. Data for the rad50 strain (AID 155);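 note: 0% = growth of vehicle-only cultures of the same strain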; details: S. cerevisiae rad50 strain growth inhibition, active compounds read high
# Method in brief: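 Inhibition values express reduced yeast growth in compound-treated cultures relative to vehicle-treated controls.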
# [16] = at 5.0 µM (retest, dose inferred, filed as 0.5)
# [17] = at 50.0 µM (retest, dose inferred, filed as 5.0)
smiles,measurement,setting,value
Oc1cccc2nc3ccccc3nc12,growth inhibition,[1]; at 100.0 µM,94% (active)
same,growth inhibition,[2]; at 1.2 µM,-31%
same,growth inhibition,[2]; at 3.7 µM,-32%
same,growth inhibition,[2]; at 11.0 µM,-27%
same,growth inhibition,[2]; at 33.0 µM,19%
same,growth inhibition,[2]; at 100.0 µM,92% (active)
same,growth inhibition,[3]; [16],-4%
same,growth inhibition,[3]; [17],29%
same,growth inhibition,[3]; at 50.0 µM,21%
same,growth inhibition,[4]; at 1.2 µM,-27%
same,growth inhibition,[4]; at 3.7 µM,-14%
same,growth inhibition,[4]; at 11.0 µM,-22%
same,growth inhibition,[4]; at 33.0 µM,6%
same,growth inhibition,[4]; at 100.0 µM,93% (active)
same,growth inhibition,[5]; [16],1%
same,growth inhibition,[5]; [17],13%
same,growth inhibition,[5]; at 50.0 µM,35.4%
same,growth inhibition,[6]; at 1.2 µM,-31%
same,growth inhibition,[6]; at 3.7 µM,-28%
same,growth inhibition,[6]; [16],-3%
same,growth inhibition,[6]; at 11.0 µM,-16%
same,growth inhibition,[6]; at 33.0 µM,-4%
same,growth inhibition,[6]; [17],35%
same,growth inhibition,[6]; at 50.0 µM,47.2%
same,growth inhibition,[6]; at 100.0 µM,94% (active)
same,growth inhibition,[7]; at 1.2 µM,-48%
same,growth inhibition,[7]; at 3.7 µM,-44%
same,growth inhibition,[7]; at 11.0 µM,-39%
same,growth inhibition,[7]; at 33.0 µM,-9%
same,growth inhibition,[7]; at 100.0 µM,75% (active)
same,growth inhibition,[8]; at 1.2 µM,-58%
same,growth inhibition,[8]; at 3.7 µM,-33%
same,growth inhibition,[8]; at 11.0 µM,-27%
same,growth inhibition,[8]; at 33.0 µM,12%
same,growth inhibition,[8]; at 100.0 µM,92% (active)
same,growth inhibition,[9]; at 1.2 µM,-43%
same,growth inhibition,[9]; at 3.7 µM,-44%
same,growth inhibition,[9]; at 11.0 µM,-41%
same,growth inhibition,[9]; at 33.0 µM,-18%
same,growth inhibition,[9]; at 100.0 µM,86% (active)
same,growth inhibition,[10]; [16],-41%
same,growth inhibition,[10]; [17],58%
same,growth inhibition,[10]; at 50.0 µM,64.5%
same,growth inhibition,[11]; at 1.2 µM,-29%
same,growth inhibition,[11]; at 3.7 µM,-26%
same,growth inhibition,[11]; at 11.0 µM,-14%
same,growth inhibition,[11]; at 33.0 µM,27%
same,growth inhibition,[11]; at 100.0 µM,93% (active)
CCOC(=O)C1C2c3ccccc3C(c3ccccc32)C1C(=O)OCC (stereo unspecified),growth inhibition,[12]; at 1.2 µM,-1%
same,growth inhibition,[12]; at 3.7 µM,-2%
same,growth inhibition,[12]; at 11.0 µM,-1%
same,growth inhibition,[12]; at 33.0 µM,2%
same,growth inhibition,[12]; at 100.0 µM,79% (active)
same,growth inhibition,[13]; at 1.2 µM,-1%
same,growth inhibition,[13]; at 3.7 µM,-2%
same,growth inhibition,[13]; at 11.0 µM,2%
same,growth inhibition,[13]; at 33.0 µM,-2%
same,growth inhibition,[13]; at 100.0 µM,1%
same,growth inhibition,[14]; at 1.2 µM,-1%
same,growth inhibition,[14]; at 3.7 µM,1%
same,growth inhibition,[14]; at 11.0 µM,4%
same,growth inhibition,[14]; at 33.0 µM,7%
same,growth inhibition,[14]; at 100.0 µM,93% (active)
same,growth inhibition,[15]; at 1.2 µM,3%
same,growth inhibition,[15]; at 3.7 µM,3%
same,growth inhibition,[15]; [16],13%
same,growth inhibition,[15]; at 11.0 µM,8%
same,growth inhibition,[15]; at 33.0 µM,15%
same,growth inhibition,[15]; [17],77% (active)
same,growth inhibition,[15]; at 50.0 µM,17.3%
same,growth inhibition,[15]; at 100.0 µM,91% (active)
same,growth inhibition,[1]; at 1.2 µM,-1%
same,growth inhibition,[1]; at 3.7 µM,1%
same,growth inhibition,[1]; [16],-8%
same,growth inhibition,[1]; at 11.0 µM,3%
same,growth inhibition,[1]; at 33.0 µM,6%
same,growth inhibition,[1]; [17],1%
same,growth inhibition,[1]; at 50.0 µM,74.7% (active)
same,growth inhibition,[1]; at 100.0 µM,89% (active)
same,growth inhibition,[2]; at 1.2 µM,5%
same,growth inhibition,[2]; at 3.7 µM,7%
same,growth inhibition,[2]; at 11.0 µM,12%
same,growth inhibition,[2]; at 33.0 µM,16%
same,growth inhibition,[2]; at 100.0 µM,90% (active)
same,growth inhibition,[3]; [16],2%
same,growth inhibition,[3]; [17],89% (active)
same,growth inhibition,[3]; at 50.0 µM,80.2% (active)
same,growth inhibition,[4]; at 1.2 µM,7%
same,growth inhibition,[4]; at 3.7 µM,7%
same,growth inhibition,[4]; at 11.0 µM,19%
same,growth inhibition,[4]; at 33.0 µM,30%
same,growth inhibition,[4]; at 100.0 µM,93% (active)
same,growth inhibition,[5]; [16],-4%
same,growth inhibition,[5]; [17],28%
same,growth inhibition,[5]; at 50.0 µM,56.7%
same,growth inhibition,[6]; at 1.2 µM,0%
same,growth inhibition,[6]; at 3.7 µM,8%
same,growth inhibition,[6]; [16],18%
same,growth inhibition,[6]; at 11.0 µM,11%
same,growth inhibition,[6]; at 33.0 µM,17%
same,growth inhibition,[6]; [17],60%
same,growth inhibition,[6]; at 50.0 µM,49%
same,growth inhibition,[6]; at 100.0 µM,76% (active)
same,growth inhibition,[7]; at 1.2 µM,-12%
same,growth inhibition,[7]; at 3.7 µM,-11%
same,growth inhibition,[7]; at 11.0 µM,7%
same,growth inhibition,[7]; at 33.0 µM,6%
same,growth inhibition,[7]; at 100.0 µM,95% (active)
same,growth inhibition,[8]; at 1.2 µM,-1%
same,growth inhibition,[8]; at 3.7 µM,6%
same,growth inhibition,[8]; at 11.0 µM,7%
same,growth inhibition,[8]; at 33.0 µM,16%
same,growth inhibition,[8]; at 100.0 µM,86% (active)
same,growth inhibition,[10]; [16],16%
same,growth inhibition,[10]; [17],87% (active)
same,growth inhibition,[10]; at 50.0 µM,53.1%
same,growth inhibition,[11]; at 1.2 µM,1%
same,growth inhibition,[11]; at 3.7 µM,8%
same,growth inhibition,[11]; at 11.0 µM,9%
same,growth inhibition,[11]; at 33.0 µM,11%
same,growth inhibition,[11]; at 100.0 µM,91% (active)
